Experimental data published in ChEMBL document CHEMBL3988442, “University of Dundee, Small-Polar-MMV Screening Library” (2021).
For some assays here: Potency and affinity values are given separately.

How the values were obtained:
Set-up in all cases: scale not given: direction of the effect not stated beside the values
[1] = biological target: Protein translocase subunit SecA (Escherichia coli (strain K12)) (UniProt P10408); assay: Assay to Identify E. coli SecA ATPase Inhibitors; assay type: functional; details: 30 µM
[2] = biological target: T1, Ubiquitin-activating enzyme e1, putative (Leishmania donovani (strain BPK282A1)) (UniProt E9BSI1); assay: Leishmania donovani Ubiquitin Activating Enzyme (LdE1); assay type: functional; details: 30 µM
T1 sequence (whole entry): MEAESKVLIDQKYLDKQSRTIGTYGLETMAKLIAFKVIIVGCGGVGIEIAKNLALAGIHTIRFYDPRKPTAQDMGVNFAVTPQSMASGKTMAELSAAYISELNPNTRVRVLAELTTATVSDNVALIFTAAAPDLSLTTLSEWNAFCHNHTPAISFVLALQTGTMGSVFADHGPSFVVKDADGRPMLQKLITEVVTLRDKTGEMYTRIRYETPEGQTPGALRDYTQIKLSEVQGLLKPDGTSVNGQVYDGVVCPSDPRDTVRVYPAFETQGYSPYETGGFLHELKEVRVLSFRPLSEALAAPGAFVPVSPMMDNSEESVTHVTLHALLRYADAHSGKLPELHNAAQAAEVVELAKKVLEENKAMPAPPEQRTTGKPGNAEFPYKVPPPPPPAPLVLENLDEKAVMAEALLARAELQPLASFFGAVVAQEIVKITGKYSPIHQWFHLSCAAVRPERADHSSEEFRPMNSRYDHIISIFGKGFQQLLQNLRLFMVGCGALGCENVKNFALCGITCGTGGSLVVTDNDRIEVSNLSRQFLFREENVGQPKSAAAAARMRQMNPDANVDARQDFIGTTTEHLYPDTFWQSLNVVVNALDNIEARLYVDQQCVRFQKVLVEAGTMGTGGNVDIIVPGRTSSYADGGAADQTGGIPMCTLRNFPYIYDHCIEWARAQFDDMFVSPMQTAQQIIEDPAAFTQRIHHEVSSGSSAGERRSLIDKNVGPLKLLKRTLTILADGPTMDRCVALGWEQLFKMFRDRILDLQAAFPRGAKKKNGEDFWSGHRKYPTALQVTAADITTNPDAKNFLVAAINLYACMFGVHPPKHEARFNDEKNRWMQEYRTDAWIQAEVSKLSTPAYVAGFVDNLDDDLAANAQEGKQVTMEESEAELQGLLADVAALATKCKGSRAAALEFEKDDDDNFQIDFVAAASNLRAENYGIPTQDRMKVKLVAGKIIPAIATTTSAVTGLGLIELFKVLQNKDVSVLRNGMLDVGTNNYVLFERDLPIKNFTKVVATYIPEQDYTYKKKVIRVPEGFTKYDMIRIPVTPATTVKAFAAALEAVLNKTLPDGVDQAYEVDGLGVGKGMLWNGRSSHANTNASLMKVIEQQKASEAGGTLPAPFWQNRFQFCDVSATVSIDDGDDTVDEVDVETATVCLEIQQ

[3] = biological target: AMP-activated protein kinase, AMPK (Homo sapiens) (UniProt P54646+O43741+P54619+Q9UGJ0+Q9Y478+Q13131+Q9UGI9); assay: AMP-dependent Kinase enzyme assay. An in vitro enzyme assay that detects ADP turnover that is directly proportional to AMPK activity. This uses naive AMPK that is activated during the assay with MK-8722; assay type: functional; details: 30 µM
[4] = biological target: Sialic acid-binding Ig-like lectin 9 (Homo sapiens) (UniProt Q9Y336); assay: Hs-Siglec9 ALPHAscreen SOP 20170721; details: 10 µM
[5] = tested on: Trypanosoma cruzi; assay: Trypanosoma cruzi phosphomannomutase and mannose-1-phosphate guanylyltransferase assay; assay type: functional; details: 10 µM
[6] = biological target: T2, Arginase-2, mitochondrial (Homo sapiens) (UniProt P78540); assay: in vitro enzyme assay to detect the production of urea directly proportional to the activity of Arginase II; assay type: functional; details: 33.3 µM; note: in the data most compounds retested in dose-response had high values
T2 sequence (whole entry): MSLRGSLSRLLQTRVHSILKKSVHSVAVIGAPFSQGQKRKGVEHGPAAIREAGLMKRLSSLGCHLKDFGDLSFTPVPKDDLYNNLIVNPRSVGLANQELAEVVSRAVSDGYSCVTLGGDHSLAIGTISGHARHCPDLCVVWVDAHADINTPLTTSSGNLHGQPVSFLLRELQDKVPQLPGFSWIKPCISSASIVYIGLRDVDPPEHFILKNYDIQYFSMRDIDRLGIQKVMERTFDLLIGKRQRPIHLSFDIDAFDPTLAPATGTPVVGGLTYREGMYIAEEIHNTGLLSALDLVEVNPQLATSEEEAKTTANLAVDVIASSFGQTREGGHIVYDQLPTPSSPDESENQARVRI

[7] = biological target: T3, Proteasome subunit beta (Trypanosoma cruzi) (UniProt O96673); assay: Trypanosoma cruzi proteasome chymotrypsin-like activity (TcProtChymo) assay.; note: in the data most compounds retested in dose-response had high values; assay type: functional; details: 9.37 µM
T3 sequence (whole entry): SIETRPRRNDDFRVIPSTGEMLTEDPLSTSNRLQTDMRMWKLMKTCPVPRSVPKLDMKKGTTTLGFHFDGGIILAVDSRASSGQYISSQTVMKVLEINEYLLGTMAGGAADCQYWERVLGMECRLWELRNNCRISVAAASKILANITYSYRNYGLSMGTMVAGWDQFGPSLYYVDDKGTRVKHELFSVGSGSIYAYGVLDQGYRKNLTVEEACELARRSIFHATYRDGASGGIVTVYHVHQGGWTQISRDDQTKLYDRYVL

[8] = species on record: Homo sapiens; assay: To identify inhibition of the IFN signalling (Jak-Stat) pathway via expression of an eGFP reporter gene under the control of an IFN-stimulated response element (ISRE) containing MxA promoter.; assay type: functional; details: 30 µM
[9] = biological target: T4, Tyrosyl-tRNA synthetase, putative (Trypanosoma cruzi (strain CL Brener)) (UniProt Q4DSP6); assay: Trypanosoma cruzi tyrosyl tRNA synthetase (TcYRS) _High Tyrosine SOP; assay type: functional; details: 30 µM; note: in the data most compounds retested in dose-response had high values
T4 sequence (whole entry): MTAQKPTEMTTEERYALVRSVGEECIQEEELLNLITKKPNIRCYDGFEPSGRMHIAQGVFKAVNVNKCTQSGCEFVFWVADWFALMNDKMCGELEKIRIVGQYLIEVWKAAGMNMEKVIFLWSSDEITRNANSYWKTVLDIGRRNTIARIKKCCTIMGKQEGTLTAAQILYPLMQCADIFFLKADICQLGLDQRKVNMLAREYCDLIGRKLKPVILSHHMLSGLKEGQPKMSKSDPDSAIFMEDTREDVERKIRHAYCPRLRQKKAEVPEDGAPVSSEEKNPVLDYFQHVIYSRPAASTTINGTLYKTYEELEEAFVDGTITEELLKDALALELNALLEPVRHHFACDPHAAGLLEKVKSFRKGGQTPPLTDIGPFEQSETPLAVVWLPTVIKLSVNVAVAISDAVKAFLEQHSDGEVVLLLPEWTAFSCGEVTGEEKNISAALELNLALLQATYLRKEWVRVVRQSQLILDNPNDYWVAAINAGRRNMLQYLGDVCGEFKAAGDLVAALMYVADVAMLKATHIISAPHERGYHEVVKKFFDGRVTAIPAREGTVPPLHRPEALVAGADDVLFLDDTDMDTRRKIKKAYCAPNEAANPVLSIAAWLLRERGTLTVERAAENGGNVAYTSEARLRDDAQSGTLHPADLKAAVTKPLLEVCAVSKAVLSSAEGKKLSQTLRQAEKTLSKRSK

[10] = biological target: T4, Tyrosyl-tRNA synthetase, putative (Trypanosoma cruzi (strain CL Brener)); assay: Trypanosoma cruzi tyrosyl tRNA synthetase (TcYRS) SOP; assay type: functional; details: 30 µM
[11] = biological target: Chromo domain-containing protein 1 (Saccharomyces cerevisiae (strain ATCC 204508 / S288c) (Baker's yeast)) (UniProt P32657); assay: ScCHD-1 Enzyme Inhibition Assay; assay type: functional; details: 30 µM; note: in the data most compounds retested in dose-response had high values
Chromo domain-containing protein 1 (Saccharomyces cerevisiae (strain ATCC 204508 / S288c) (Baker's yeast)), sequence (P32657 whole entry, the tested form may be a part): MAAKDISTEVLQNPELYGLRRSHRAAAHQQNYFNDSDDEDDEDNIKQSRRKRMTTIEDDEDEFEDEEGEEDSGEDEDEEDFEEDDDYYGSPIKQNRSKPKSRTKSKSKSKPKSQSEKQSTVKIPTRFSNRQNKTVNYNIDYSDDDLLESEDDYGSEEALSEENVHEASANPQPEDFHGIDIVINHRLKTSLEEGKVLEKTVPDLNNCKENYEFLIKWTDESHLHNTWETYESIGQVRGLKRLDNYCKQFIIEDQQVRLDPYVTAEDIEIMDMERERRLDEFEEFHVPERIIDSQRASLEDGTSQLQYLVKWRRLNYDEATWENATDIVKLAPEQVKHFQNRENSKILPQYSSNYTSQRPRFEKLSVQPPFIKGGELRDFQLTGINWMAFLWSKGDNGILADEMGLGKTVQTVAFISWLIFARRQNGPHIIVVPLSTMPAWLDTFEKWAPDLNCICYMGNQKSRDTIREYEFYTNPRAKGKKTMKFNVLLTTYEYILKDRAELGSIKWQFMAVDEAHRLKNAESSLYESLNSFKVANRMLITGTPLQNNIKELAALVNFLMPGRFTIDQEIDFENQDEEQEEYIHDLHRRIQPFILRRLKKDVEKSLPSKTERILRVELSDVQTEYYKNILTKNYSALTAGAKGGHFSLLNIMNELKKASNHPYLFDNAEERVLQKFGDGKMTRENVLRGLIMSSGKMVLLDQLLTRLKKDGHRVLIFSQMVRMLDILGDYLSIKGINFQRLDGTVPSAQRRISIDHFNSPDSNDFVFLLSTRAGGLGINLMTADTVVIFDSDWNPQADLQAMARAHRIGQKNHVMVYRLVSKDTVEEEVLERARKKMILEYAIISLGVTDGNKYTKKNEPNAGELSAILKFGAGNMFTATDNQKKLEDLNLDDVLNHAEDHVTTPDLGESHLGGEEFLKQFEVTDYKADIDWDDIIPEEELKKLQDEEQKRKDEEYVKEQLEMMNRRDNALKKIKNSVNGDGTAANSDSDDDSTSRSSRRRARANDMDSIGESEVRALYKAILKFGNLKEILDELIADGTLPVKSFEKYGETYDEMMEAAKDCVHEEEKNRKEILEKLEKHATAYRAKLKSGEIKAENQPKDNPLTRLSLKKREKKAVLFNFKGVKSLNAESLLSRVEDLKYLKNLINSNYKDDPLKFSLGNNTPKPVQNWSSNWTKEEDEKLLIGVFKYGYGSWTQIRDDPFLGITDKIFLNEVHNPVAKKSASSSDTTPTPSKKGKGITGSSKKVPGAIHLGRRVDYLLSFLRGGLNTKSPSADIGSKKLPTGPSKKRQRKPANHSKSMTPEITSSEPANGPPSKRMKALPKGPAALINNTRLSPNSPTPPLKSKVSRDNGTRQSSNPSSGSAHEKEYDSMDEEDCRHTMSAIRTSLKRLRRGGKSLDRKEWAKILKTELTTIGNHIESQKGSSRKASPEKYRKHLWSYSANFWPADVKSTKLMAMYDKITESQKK

Sialic acid-binding Ig-like lectin 9 (Homo sapiens), sequence (Q9Y336 whole entry): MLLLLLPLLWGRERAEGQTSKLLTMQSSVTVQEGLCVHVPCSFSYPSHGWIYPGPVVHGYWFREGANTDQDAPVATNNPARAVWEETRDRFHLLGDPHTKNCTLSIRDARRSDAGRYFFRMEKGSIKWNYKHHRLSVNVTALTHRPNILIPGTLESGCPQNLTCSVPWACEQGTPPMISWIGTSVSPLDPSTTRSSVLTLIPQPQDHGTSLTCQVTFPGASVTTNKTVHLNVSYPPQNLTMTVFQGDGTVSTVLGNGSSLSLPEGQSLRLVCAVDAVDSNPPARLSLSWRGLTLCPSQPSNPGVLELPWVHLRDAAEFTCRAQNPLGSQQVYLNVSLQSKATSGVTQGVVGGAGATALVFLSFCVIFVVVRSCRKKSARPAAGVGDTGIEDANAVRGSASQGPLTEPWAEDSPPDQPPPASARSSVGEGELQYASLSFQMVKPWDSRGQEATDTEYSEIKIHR
Protein translocase subunit SecA (Escherichia coli (strain K12)), sequence (P10408 whole entry): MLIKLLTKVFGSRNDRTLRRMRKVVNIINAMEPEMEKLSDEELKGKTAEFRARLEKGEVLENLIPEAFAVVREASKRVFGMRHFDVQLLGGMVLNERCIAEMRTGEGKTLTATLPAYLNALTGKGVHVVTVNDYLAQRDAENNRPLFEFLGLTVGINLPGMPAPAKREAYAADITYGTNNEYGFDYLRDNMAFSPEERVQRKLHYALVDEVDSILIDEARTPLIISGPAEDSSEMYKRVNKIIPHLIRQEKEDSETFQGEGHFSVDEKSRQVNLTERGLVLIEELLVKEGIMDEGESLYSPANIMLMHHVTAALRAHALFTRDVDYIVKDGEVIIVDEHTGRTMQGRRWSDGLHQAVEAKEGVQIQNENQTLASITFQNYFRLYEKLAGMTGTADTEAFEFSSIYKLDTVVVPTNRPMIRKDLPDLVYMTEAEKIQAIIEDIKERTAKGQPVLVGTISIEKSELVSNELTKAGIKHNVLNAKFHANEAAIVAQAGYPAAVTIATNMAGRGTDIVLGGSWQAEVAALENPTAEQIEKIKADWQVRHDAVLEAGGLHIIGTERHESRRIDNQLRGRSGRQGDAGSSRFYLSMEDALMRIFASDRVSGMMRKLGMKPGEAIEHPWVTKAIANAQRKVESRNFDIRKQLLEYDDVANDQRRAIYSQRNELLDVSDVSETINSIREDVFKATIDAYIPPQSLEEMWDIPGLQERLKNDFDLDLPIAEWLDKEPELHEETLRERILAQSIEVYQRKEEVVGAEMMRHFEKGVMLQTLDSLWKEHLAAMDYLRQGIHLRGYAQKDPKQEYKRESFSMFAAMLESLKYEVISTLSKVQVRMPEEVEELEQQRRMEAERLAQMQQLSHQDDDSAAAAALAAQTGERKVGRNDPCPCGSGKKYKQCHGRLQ

Compound | Percent Effect [1] | Percent Effect [2] | Percent Effect [3] | Percent Effect [4] | Percent Effect [5] | Percent Effect [6] | Percent Effect [7] | Percent Effect [8] | Percent Effect [9] | Percent Effect [10] | Percent Effect [11]
CSCC[C@H](N)C(=O)NCc1cc2n(n1)CCCN(C1CCCCC1)C2 | -0.291% | 12.5% | -5.04% | 5.09% | 4.37% | 36.2% | 13.7% | 2.41% | 4.21% | 12.8% | -3.52%
Cc1c[nH]c(CN(C)c2nc(C3CCCC3)nc3c2cnn3C)n1 | -3.47% | 1.39% | 3.98% | -7.75% | -3.01% | 2.21% | 3.68% | -3.43% | 0% | 2.56% | -2.96%
O=C(N1CCCO1)[C@@]12CCO[C@@H]1CCN(C1CCCCC1)C2 | -5.99% | 16% | -8.58% | 1.15% | 0% | -50.7% | 4.96% | -2.54% | -105% | 15% | -10.2%
CN(C)S(=O)(=O)c1ccc(OCCNCCn2cccn2)cc1 | -6.54% | 1.27% | 2.35% | -1.53% | -1.13% | 1.5% | 5.15% | 11.8% | -1.04% | -12.7% | -41.4%
CSc1ccccc1CN1CCn2nc(CNC(C)=O)cc2C1 | 0.00499% | 11% | 1.85% | 8.13% | 2.35% | 18.2% | 18.6% | 15.7% | 6.45% | 20% | -3.35%
Cc1nc(O)cc(C2CCN(Cc3cccc(F)c3F)C2)n1 (stereo unspecified) | -5.61% | 20.3% | -0.666% | -0.896% | 1.19% | -3.94% | 9.83% | 2.45% | 2.15% | 16.9% | -14.2%
COC(=O)c1ccc(C2CC(=O)Oc3cc(C)[nH]c(=O)c32)cc1 (stereo unspecified) | -1.55% | 6.67% | -1.14% | 0.386% | 4.71% | -2.99% | 7.58% | -1.51% | 6.35% | 5.13% | -3.36%
c1ncn(Cc2cnc3n2CCN(Cc2ccsc2)CC3)n1 | -7.34% | 5.33% | 7.1% | 2.34% | -5.32% | -2.1% | 5.9% | 14.2% | 2.13% | 8.97% | 2.03%
CC(=O)Nc1nc(C(=O)NCc2ccc(N3CCCCCC3)nc2)cs1 | -1.32% | 24.1% | 5.19% | -5.11% | -1.13% | -4.09% | 20.6% | 29.2% | 4.17% | 22.8% | -18.9%
COc1ccccc1OCCC(=O)N1CCCC1Cn1cc(C)cn1 (stereo unspecified) | -4.84% | 13% | 5.75% | 5.19% | 1.86% | 3.16% | 0.0808% | 7.77% | 7.62% | 18.8% | -6.89%
CC(C)c1cc(NC(=O)c2ccc(NC3CC3)nc2)[nH]n1 | -5.31% | 13% | 111% | 10.4% | 8.24% | -6.05% | 11.5% | -1.61% | 7.77% | 24.4% | -8.09%
Cc1cnn(CCNCc2cccnc2)c1 | -3.48% | -11.4% | 6.23% | 2.04% | -2.36% | 1.5% | 8.92% | 16.9% | 2.08% | 7.59% | -6.41%
Cc1ccccc1CS(=O)(=O)CC(=O)NCc1ccccc1F | -3.68% | 7.89% | 11.2% | 7.68% | 0.292% | 3.55% | 10.6% | 31% | 4.25% | 13% | -2.75%
CC(C(=O)Nc1ccc(N2CCCC2)nc1)n1ccnc1 (stereo unspecified) | -1.03% | 5.41% | -13.4% | 11.1% | 0.0943% | -8.82% | 8.65% | 28.6% | 5.42% | 16.1% | -8.67%
CCCNC(=O)CSc1nnc2[nH]c(=O)cc(CC)n12 | -1.19% | 19.2% | -3.66% | 6.46% | 1.37% | -1.36% | 15.4% | 10.2% | 7.53% | 17.5% | -7.28%
Cc1nnc(N2CCOC(Cn3cccn3)C2)c(C#N)c1C (stereo unspecified) | -1.71% | -5.26% | -36.6% | 1.01% | 2.26% | 4.21% | -0.334% | -3.56% | 2.45% | 0% | -0.172%
